{"source": "the supplement of paper PMC6953052", "note": "In all, about 1,700 compounds were measured (“fraction of GFP-LC3-positive cells (≥5 vesicles/cell)”: median about 0.058, highest 2% from about 0.59 on). Only a selection was taken, and the highest values are over-represented in it overall."}
{"test_system": "CbCln3 +/+ GFP-LC3 cerebellar neuronal cells", "experiment": "fraction of GFP-LC3-positive cells (≥5 vesicles/cell); higher = more autophagosome accumulation", "in_short": "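Values are the duplicate-averaged fraction of cells passing a GFP-LC3 vesicle cutoff, counted per cell in CellProfiler with out-of-focus images excluded. That cutoff is 5 or more vesicles. Wild-type or mutant CbCln3 cerebellar cells stably expressing GFP-LC3 (2 × 10^3/well, 384-well) were given ~50 nL compound in DMSO by pin transfer for 24 h at 33 °C, then fixed in 3.2% PFA and imaged at 10×, three fields per well.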"}
{"smiles": "CCCCNC(=O)NS(=O)(=O)c1ccc(C)cc1", "fraction of GFP-LC3-positive cells": 0.046}
{"smiles": "CCCCNC(=O)NS(=O)(=O)c1ccc(C)cc1", "note": "[Tolbutamide]", "fraction of GFP-LC3-positive cells": 0.0602}
{"smiles": "Cc1ccc(S(=O)(=O)N[C@@H](Cc2ccccc2)C(=O)CCl)cc1", "note": "[Tosyl-Phe-CMK (TPCK)]", "fraction of GFP-LC3-positive cells": 0.744}
{"smiles": "Cc1ccc(S(=O)(=O)N[C@@H](Cc2ccccc2)C(=O)CCl)cc1", "fraction of GFP-LC3-positive cells": 0.315}
{"smiles": "O=C(O)c1ccccc1OP(=O)(O)O", "note": "[Fosfosal]", "fraction of GFP-LC3-positive cells": 0.0551}
{"smiles": "O[C@H]1[C@H]2c3cc4c(cc3CN3CCC(=C[C@@H]1O)[C@H]23)OCO4", "note": "[Lycorine]", "fraction of GFP-LC3-positive cells": 0.424}
{"smiles": "CC(=O)CC(c1ccc([N+](=O)[O-])cc1)c1c(O)c2ccccc2oc1=O", "note": "(stereo not given) [Acenocoumarol]", "fraction of GFP-LC3-positive cells": 0.0753}
{"smiles": "CCCCC/C=C\\C/C=C\\C/C=C\\C=C\\C1CCCC(=O)O1", "note": "(racemic) [(±)5-HETE Lactone]", "fraction of GFP-LC3-positive cells": 0.0775}
{"smiles": "CCCCNc1ccc(C(=O)OCCOCCOCCOCCOCCOCCOCCOCCOCCOC)cc1", "note": "[Benzonatate]", "fraction of GFP-LC3-positive cells": 0.0604}
{"smiles": "CCCCCCCCCCCCCCCCOCC(CO)OC(C)=O", "note": "(stereo not given) [1-Hexadecyl-2-O-acetyl-glycerol]", "fraction of GFP-LC3-positive cells": 0.076}
{"smiles": "CCCCCCCCCCCCCCCCOCC(CO)OC(C)=O", "note": "(stereo not given)", "fraction of GFP-LC3-positive cells": 0.0373}
{"smiles": "CCN(CC)CCNC(=O)COc1ccc(OC)cc1.Cl", "note": "[Mefexamide hydrochloride]", "fraction of GFP-LC3-positive cells": 0.0712}
{"smiles": "CC1=C(/C=C/C(C)=C/C=C/C(C)=C/C(=O)O)C(C)(C)CCC1", "note": "[Retinoic acid, all trans]", "fraction of GFP-LC3-positive cells": 0.0413}
{"smiles": "CC1=C(/C=C/C(C)=C/C=C/C(C)=C/C(=O)O)C(C)(C)CCC1", "fraction of GFP-LC3-positive cells": 0.0875}
{"smiles": "O=C(CCCCC(=O)Nc1c(I)cc(I)c(C(=O)O)c1I)Nc1c(I)cc(I)c(C(=O)O)c1I", "note": "[Iodipamide]", "fraction of GFP-LC3-positive cells": 0.064}
{"smiles": "CCCCC[C@H](O)/C=C/[C@H]1C(=O)C[C@H](O)[C@@H]1C/C=C\\CCCC(=O)O", "note": "[Prostaglandin D2]", "fraction of GFP-LC3-positive cells": 0.0347}
{"smiles": "CCCCC[C@H](O)/C=C/[C@H]1C(=O)C[C@H](O)[C@@H]1C/C=C\\CCCC(=O)O", "fraction of GFP-LC3-positive cells": 0.0396}
{"smiles": "Cc1ccc2c(c1)C(=O)C1(O)CCN(c3ccccc3)C1=N2", "note": "(stereo not given) [Blebbistatin]", "fraction of GFP-LC3-positive cells": 0.0372}
{"smiles": "CC(=O)S[C@@H]1CC2=CC(=O)CC[C@]2(C)[C@H]2CC[C@@]3(C)[C@@H](CC[C@@]34CCC(=O)O4)[C@H]12", "note": "[Spironolactone]", "fraction of GFP-LC3-positive cells": 0.0439}
{"smiles": "CCCCCCCC/C=C\\C/C=C\\C/C=C\\CCCC(=O)O", "note": "[Mead acid (20:3 n-9)]", "fraction of GFP-LC3-positive cells": 0.0545}
{"smiles": "CCCCCCCC/C=C\\C/C=C\\C/C=C\\CCCC(=O)O", "fraction of GFP-LC3-positive cells": 0.0292}
{"smiles": "Cl.N/C(=N\\C(=O)c1nc(Cl)c(N)nc1N)NCc1ccccc1", "note": "[Benzamil hydrochloride]", "fraction of GFP-LC3-positive cells": 0.0345}
{"smiles": "N/C(=N\\C(=O)c1nc(Cl)c(N)nc1N)NCc1ccc(Cl)cc1Cl", "fraction of GFP-LC3-positive cells": 0.6}
{"smiles": "N/C(=N\\C(=O)c1nc(Cl)c(N)nc1N)NCc1ccccc1", "fraction of GFP-LC3-positive cells": 0.0546}
{"smiles": "CC(N/C(=N\\C#N)Nc1ccncc1)C(C)(C)C", "note": "(stereo not given) [Pinacidil]", "fraction of GFP-LC3-positive cells": 0.0274}
{"smiles": "CCN(CC)CCCCCCCCOC(=O)c1cc(OC)c(OC)c(OC)c1", "fraction of GFP-LC3-positive cells": 0.0457}
{"smiles": "CN1CCC(=C2c3ccccc3Sc3ccccc32)CC1.O=C(O)/C=C\\C(=O)O", "note": "[Pimethixene maleate]", "fraction of GFP-LC3-positive cells": 0.0718}
{"smiles": "CNCCc1ccccn1.CS(=O)(=O)O.CS(=O)(=O)O", "note": "[Betahistine mesylate]", "fraction of GFP-LC3-positive cells": 0.0666}
{"smiles": "CN(C)CCN(Cc1ccc(Cl)cc1)c1ccccn1.Cl", "note": "[Chloropyramine hydrochloride]", "fraction of GFP-LC3-positive cells": 0.056}
{"smiles": "c1ccc(CN(CCN(Cc2ccccn2)Cc2ccccn2)Cc2ccccn2)nc1", "fraction of GFP-LC3-positive cells": 0.755}
{"smiles": "CC(C)(Sc1cc(C(C)(C)C)c(O)c(C(C)(C)C)c1)Sc1cc(C(C)(C)C)c(O)c(C(C)(C)C)c1", "note": "[Probucol]", "fraction of GFP-LC3-positive cells": 0.0472}
{"smiles": "COc1cc2ccc(=O)oc2cc1O", "note": "[Scopoletin]", "fraction of GFP-LC3-positive cells": 0.0458}
{"smiles": "CCOC(=O)Oc1c(OC)cc(C(=O)O[C@@H]2C[C@@H]3CN4CCc5c([nH]c6cc(OC)ccc56)[C@H]4C[C@@H]3[C@H](C(=O)OC)[C@H]2OC)cc1OC", "note": "[Syrosingopine]", "fraction of GFP-LC3-positive cells": 0.251}
{"smiles": "CCn1cc(C(=O)O)c(=O)c2cc(F)c(N3CCNCC3)nc21", "note": "[Enoxacin]", "fraction of GFP-LC3-positive cells": 0.045}
{"smiles": "Cc1cc2ncc(-c3ccccc3)nc2cc1C", "fraction of GFP-LC3-positive cells": 0.0688}
{"smiles": "O=C(O)CNC(=O)C(CS)Cc1ccccc1", "note": "(stereo not given) [Thiorphan]", "fraction of GFP-LC3-positive cells": 0.0564}
{"smiles": "O=C(O)CNC(=O)C(CS)Cc1ccccc1", "note": "(stereo not given)", "fraction of GFP-LC3-positive cells": 0.0651}
{"smiles": "COc1cccc2c1C(=O)c1c(O)c3c(c(O)c1C2=O)C[C@@](O)(C(C)=O)C[C@@H]3O[C@H]1C[C@H](N)[C@H](O)[C@H](C)O1.Cl", "note": "[Daunorubicin hydrochloride]", "fraction of GFP-LC3-positive cells": 0.568}
{"smiles": "COc1cccc2c1C(=O)c1c(O)c3c(c(O)c1C2=O)C[C@@](O)(C(=O)CO)C[C@@H]3O[C@H]1C[C@H](N)[C@H](O)[C@H](C)O1.Cl", "note": "[Doxorubicin hydrochloride]", "fraction of GFP-LC3-positive cells": 0.482}
{"smiles": "COc1cccc2c1C(=O)c1c(O)c3c(c(O)c1C2=O)C[C@@](O)(C(=O)CO)C[C@@H]3O[C@H]1C[C@H](N)[C@H](O)[C@H](C)O1.Cl", "note": "[doxorubicin]", "fraction of GFP-LC3-positive cells": 0.608}
{"smiles": "CC[N+](CC)(CC)CC(=O)Nc1c(C)cccc1C.[Br-]", "fraction of GFP-LC3-positive cells": 0.0348}
{"smiles": "CC(C)N1CCN(c2ccc(OC[C@H]3CO[C@](Cn4cncn4)(c4ccc(Cl)cc4Cl)O3)cc2)CC1", "note": "[Terconazole]", "fraction of GFP-LC3-positive cells": 0.0686}
{"smiles": "O=C(O)c1ccc2nc(-c3ccccc3)c(-c3ccccc3)nc2c1", "fraction of GFP-LC3-positive cells": 0.0605}
{"smiles": "c1ccc2c(Cc3c[nH]c4ccccc34)c[nH]c2c1", "fraction of GFP-LC3-positive cells": 0.0651}
{"smiles": "c1ccc2c(Cc3c[nH]c4ccccc34)c[nH]c2c1", "note": "[Diindolylmethane]", "fraction of GFP-LC3-positive cells": 0.0761}
{"smiles": "Nc1nc(=O)c2c([nH]1)NCC(CNc1ccc(C(=O)N[C@@H](CCC(=O)[O-])C(=O)[O-])cc1)N2C=O.[Ca+2]", "note": "(stereo not given in full) [Folinic acid calcium salt]", "fraction of GFP-LC3-positive cells": 0.0553}
{"smiles": "CC[C@H]1[C@@H]2C=C[C@@H]3[C@H]4C/C=C\\C(=O)NCCC[C@@H]5NC(=O)C(=C5O)C(=O)CC[C@@H]4C[C@@H]3[C@H]2C[C@H]1C", "note": "[Ikarugamyin]", "fraction of GFP-LC3-positive cells": 0.69}
{"smiles": "CC1=C(C(=O)O)N2C(=O)[C@@H](NC(=O)[C@H](N)c3ccccc3)[C@H]2SC1.O", "note": "[Cephalexin monohydrate]", "fraction of GFP-LC3-positive cells": 0.0422}
{"smiles": "OC[C@H]1NC[C@H](O)[C@@H](O)[C@@H]1O", "note": "[deoxynorjrimycin(1)]", "fraction of GFP-LC3-positive cells": 0.0354}
{"smiles": "O=C(O)c1cc(-c2ccc(F)cc2F)ccc1O", "note": "[Diflunisal]", "fraction of GFP-LC3-positive cells": 0.0501}
